The record followed here is publication PMC7862700, “An all-to-all approach to the identification of sequence-specific readers for epigenetic DNA modifications on cytosine”.

Holding throughout (assay): DAPPL (digital affinity profiling via proximity ligation, sequencing); 10 mM Tris-HCl pH 7.5, 50 mM NaCl, 1 mM DTT, 4% glycerol, room temperature, 30 min; GST-TFs on glutathione beads, 16-mer random dsDNA library, 0.1% formaldehyde crosslink after washing; high values mean tight binding
In one assay the target is T1, FLI1 (Homo sapiens, UniProt Q01543 1-452).
T1 sequence: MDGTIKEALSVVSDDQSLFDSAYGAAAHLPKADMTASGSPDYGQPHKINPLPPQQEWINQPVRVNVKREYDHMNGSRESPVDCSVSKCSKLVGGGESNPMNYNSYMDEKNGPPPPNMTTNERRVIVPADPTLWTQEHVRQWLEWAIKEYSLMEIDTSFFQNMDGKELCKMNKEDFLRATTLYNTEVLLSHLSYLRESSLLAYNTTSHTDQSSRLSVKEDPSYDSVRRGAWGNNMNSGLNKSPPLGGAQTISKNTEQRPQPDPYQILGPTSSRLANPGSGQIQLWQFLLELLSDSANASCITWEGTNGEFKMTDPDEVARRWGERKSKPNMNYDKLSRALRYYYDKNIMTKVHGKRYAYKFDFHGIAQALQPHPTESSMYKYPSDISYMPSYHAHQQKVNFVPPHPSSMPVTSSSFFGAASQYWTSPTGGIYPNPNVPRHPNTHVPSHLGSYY
Particulars: protein: recombinant; tags: N-terminal GST; dsDNA, one strand shown. An outline of the steps:
(§1)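 Beads coated with glutathione captured GST-fused human transcription factors that had been expressed in yeast, and the factors were then given DNA barcodes and pooled with a tag-only sample. The pools were incubated with 200 nmole of a random double-stranded 16-mer DNA library in Tris/NaCl/DTT/glycerol buffer for 30 min at room temperature, washed, crosslinked with 0.1% formaldehyde and proximity-ligated with BsaI/T4 ligase at 37 °C for 1 h. PCR amplification and Illumina NextSeq500 sequencing came last. Binding signal is each hexamer's read frequency for a factor divided by its frequency for the tag-only sample.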

A further assay deals with T2, ELK1 (Homo sapiens, UniProt P19419 1-428).
T2 sequence: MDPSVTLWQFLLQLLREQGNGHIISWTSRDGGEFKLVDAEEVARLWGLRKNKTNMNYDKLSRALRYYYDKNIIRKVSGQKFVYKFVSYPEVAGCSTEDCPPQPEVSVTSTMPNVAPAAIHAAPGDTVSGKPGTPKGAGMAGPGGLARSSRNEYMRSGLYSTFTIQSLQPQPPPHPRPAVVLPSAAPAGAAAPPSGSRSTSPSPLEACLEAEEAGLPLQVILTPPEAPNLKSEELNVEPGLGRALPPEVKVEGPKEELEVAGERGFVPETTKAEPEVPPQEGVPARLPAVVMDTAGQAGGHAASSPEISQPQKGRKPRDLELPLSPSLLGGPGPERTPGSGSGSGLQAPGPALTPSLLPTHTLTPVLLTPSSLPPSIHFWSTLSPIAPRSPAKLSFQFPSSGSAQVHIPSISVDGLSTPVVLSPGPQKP
Particulars: protein: recombinant; tags: N-terminal GST; dsDNA, one strand shown. An outline of the steps: as §1

The next assay addresses T3, GABPA (Homo sapiens, UniProt Q06546 1-454).
T3 sequence: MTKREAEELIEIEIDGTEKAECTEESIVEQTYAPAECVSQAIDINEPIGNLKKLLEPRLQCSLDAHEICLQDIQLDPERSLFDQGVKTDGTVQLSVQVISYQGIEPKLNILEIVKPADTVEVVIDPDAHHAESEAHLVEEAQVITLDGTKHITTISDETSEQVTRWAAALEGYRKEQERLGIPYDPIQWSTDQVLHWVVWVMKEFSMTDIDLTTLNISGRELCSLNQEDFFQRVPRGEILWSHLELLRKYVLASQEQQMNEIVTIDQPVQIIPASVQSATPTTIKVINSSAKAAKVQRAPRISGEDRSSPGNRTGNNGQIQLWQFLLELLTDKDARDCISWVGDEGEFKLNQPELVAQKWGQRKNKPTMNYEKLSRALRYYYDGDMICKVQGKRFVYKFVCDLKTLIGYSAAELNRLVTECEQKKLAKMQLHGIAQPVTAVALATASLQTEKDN
The note with it: protein: recombinant; tags: N-terminal GST; dsDNA, one strand shown. The essentials:
as §1

Another assay has as its target T4, ERG (Homo sapiens, UniProt P11308 1-479).
T4 sequence: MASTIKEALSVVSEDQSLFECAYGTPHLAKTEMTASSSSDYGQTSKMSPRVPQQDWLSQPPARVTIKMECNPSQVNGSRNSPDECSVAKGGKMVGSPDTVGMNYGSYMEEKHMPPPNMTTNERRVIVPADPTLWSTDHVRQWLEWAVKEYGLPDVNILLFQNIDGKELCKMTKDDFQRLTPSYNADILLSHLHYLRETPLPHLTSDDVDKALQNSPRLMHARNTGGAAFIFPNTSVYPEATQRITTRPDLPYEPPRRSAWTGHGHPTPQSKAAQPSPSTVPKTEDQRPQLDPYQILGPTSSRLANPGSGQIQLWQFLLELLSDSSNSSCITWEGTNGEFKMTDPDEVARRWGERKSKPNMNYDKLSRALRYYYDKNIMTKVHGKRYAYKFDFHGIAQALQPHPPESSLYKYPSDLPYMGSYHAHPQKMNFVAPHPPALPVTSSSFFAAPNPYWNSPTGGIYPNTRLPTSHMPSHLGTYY
The note with it: protein: recombinant; tags: N-terminal GST; dsDNA, one strand shown. The essentials:
as §1

For a further assay, the target named is ELF1 (Homo sapiens, UniProt P32519 1-619). The note with it: protein: recombinant; tags: N-terminal GST; dsDNA, one strand shown. An outline of the steps: as §1
For another assay, the target named is T5, EHF (Homo sapiens, UniProt Q9NZC4 1-300).
T5 sequence: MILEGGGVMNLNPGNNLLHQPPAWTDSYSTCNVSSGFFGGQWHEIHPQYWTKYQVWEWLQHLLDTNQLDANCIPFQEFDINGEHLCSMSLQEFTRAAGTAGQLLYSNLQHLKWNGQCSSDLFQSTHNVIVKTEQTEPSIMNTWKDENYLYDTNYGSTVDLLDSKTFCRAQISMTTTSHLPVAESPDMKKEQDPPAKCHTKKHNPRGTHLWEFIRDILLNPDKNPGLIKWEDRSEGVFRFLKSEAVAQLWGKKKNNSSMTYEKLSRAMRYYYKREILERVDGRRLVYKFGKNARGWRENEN
Particulars: protein: recombinant; tags: N-terminal GST; dsDNA, one strand shown. The essentials: as §1

For a further assay, the target named is SPI1 (Homo sapiens, UniProt P17947 1-270). The note with it: protein: recombinant; tags: N-terminal GST; dsDNA, one strand shown. An outline of the steps:
as §1

In the next assay the target is SPIB (Homo sapiens, UniProt Q01892 1-262). Particulars: protein: recombinant; tags: N-terminal GST; dsDNA, one strand shown. An outline of the steps: as §1
Another assay concerns the target T6, ELK3 (Homo sapiens, UniProt P41970 1-407).
T6 sequence: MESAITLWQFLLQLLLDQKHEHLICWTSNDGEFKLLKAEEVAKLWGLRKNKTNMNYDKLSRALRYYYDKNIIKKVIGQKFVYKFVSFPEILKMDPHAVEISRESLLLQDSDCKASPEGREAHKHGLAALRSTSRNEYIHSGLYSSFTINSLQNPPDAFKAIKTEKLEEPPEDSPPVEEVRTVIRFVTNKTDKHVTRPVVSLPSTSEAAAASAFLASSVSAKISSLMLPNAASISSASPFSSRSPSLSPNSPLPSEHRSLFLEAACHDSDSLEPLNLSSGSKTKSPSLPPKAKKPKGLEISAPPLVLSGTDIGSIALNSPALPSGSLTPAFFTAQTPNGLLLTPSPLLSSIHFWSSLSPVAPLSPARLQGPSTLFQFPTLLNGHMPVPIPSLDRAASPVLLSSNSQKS
Particulars: protein: recombinant; tags: N-terminal GST; dsDNA, one strand shown. The essentials:
as §1

The target in the next assay is T7, FEV (Homo sapiens, UniProt Q99581 1-238).
T7 sequence: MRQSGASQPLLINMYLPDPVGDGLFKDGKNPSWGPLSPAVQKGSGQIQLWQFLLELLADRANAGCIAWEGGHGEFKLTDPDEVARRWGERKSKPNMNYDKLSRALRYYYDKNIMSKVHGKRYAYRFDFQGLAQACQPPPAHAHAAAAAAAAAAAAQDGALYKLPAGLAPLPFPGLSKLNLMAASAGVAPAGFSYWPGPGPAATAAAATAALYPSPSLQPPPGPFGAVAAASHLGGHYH
Particulars: protein: recombinant; tags: N-terminal GST; dsDNA, one strand shown. The essentials:
as §1

The target in the next assay is ETV5 (Homo sapiens, UniProt P41161 1-510). Particulars: protein: recombinant; tags: N-terminal GST; dsDNA, one strand shown. The essentials:
as §1

Another assay has as its target HSF1 (Homo sapiens, UniProt Q00613 1-529). Particulars: protein: recombinant; tags: N-terminal GST; chain copies: 3; dsDNA, one strand shown. An outline of the steps: as §1
A further assay concerns the target T8, SPIC (Homo sapiens, UniProt Q8N5J4 1-248).
T8 sequence: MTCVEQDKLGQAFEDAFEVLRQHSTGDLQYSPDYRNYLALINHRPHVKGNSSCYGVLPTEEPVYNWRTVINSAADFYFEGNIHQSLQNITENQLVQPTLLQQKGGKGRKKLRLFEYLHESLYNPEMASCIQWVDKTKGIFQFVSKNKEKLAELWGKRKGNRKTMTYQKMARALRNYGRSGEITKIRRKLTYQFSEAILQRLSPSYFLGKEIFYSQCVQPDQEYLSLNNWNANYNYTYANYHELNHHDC
The note with it: protein: recombinant; tags: N-terminal GST; dsDNA, one strand shown. The essentials:
as §1

The target of another assay is ELF4 (Homo sapiens, UniProt Q99607 1-663). Particulars: protein: recombinant; tags: N-terminal GST; dsDNA, one strand shown. The essentials:
as §1

The target of a further assay is T9, ELK4 (Homo sapiens, UniProt P28324-2 1-405).
T9 sequence: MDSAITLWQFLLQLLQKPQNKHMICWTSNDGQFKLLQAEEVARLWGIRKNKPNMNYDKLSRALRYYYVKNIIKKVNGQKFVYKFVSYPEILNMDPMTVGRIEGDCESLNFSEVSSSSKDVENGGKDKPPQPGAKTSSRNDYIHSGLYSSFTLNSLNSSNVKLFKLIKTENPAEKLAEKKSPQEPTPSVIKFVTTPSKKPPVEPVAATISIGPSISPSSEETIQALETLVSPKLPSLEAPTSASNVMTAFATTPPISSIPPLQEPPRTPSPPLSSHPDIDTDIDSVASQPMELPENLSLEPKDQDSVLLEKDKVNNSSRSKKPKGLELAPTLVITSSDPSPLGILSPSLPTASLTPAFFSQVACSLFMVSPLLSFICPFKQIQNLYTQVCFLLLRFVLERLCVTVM
Particulars: protein: recombinant; tags: N-terminal GST; dsDNA, one strand shown. The essentials:
as §1

A further assay concerns the target T10, ETV2 (Homo sapiens, UniProt O00321 1-342).
T10 sequence: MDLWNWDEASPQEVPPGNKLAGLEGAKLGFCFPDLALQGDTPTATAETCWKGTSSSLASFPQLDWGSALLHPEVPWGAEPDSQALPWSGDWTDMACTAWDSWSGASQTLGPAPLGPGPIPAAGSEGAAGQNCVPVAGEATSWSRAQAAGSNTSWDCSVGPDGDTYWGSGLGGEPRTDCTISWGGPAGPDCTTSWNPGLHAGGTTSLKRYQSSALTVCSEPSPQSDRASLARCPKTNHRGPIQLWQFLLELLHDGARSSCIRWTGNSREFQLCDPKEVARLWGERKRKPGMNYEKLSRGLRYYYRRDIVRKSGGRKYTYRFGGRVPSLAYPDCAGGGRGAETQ
Particulars: protein: recombinant; tags: N-terminal GST; dsDNA, one strand shown. The essentials:
as §1

The target of another assay is T11, ELF3 (Homo sapiens, UniProt P78545 1-371).
T11 sequence: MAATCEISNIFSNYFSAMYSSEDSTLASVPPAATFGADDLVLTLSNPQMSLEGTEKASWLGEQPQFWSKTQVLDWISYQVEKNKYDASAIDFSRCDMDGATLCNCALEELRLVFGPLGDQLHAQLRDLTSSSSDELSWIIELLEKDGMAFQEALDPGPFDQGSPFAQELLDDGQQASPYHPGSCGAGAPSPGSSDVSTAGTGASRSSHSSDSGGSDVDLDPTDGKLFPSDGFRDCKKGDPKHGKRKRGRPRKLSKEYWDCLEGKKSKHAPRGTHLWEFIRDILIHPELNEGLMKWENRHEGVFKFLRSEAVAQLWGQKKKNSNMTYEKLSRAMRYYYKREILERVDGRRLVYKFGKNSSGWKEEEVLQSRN
The note with it: protein: recombinant; tags: N-terminal GST; dsDNA, one strand shown. The essentials: as §1

In the next assay the target is CRX (Homo sapiens, UniProt O43186 1-299). The note with it: protein: recombinant; tags: N-terminal GST; dsDNA, one strand shown. An outline of the steps: as §1
For the next assay, the target named is ETV1 (Homo sapiens, UniProt P50549 1-477). Particulars: protein: recombinant; tags: N-terminal GST; dsDNA, one strand shown. An outline of the steps: as §1
Sequence of ETV1 (P50549 whole entry): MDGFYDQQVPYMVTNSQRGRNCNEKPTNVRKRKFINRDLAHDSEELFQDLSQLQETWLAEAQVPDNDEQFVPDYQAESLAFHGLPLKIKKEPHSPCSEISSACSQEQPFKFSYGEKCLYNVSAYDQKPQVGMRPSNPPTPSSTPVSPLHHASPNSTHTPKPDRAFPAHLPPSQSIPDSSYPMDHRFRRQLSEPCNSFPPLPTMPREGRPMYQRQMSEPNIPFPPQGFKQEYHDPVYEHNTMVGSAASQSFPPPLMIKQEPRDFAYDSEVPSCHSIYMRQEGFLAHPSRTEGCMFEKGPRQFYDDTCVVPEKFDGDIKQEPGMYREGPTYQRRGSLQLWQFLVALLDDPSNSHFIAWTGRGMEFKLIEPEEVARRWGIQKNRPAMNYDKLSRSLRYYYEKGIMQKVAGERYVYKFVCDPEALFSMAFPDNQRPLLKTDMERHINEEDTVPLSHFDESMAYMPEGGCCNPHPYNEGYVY

Sequence of SPIB (Q01892 whole entry): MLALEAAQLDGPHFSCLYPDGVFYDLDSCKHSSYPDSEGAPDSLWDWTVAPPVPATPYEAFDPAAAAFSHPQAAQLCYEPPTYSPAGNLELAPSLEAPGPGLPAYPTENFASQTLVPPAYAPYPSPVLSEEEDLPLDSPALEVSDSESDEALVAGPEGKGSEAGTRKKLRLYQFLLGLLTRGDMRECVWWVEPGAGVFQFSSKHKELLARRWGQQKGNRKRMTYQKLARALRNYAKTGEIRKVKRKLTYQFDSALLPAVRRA
Sequence of ELF1 (P32519 whole entry): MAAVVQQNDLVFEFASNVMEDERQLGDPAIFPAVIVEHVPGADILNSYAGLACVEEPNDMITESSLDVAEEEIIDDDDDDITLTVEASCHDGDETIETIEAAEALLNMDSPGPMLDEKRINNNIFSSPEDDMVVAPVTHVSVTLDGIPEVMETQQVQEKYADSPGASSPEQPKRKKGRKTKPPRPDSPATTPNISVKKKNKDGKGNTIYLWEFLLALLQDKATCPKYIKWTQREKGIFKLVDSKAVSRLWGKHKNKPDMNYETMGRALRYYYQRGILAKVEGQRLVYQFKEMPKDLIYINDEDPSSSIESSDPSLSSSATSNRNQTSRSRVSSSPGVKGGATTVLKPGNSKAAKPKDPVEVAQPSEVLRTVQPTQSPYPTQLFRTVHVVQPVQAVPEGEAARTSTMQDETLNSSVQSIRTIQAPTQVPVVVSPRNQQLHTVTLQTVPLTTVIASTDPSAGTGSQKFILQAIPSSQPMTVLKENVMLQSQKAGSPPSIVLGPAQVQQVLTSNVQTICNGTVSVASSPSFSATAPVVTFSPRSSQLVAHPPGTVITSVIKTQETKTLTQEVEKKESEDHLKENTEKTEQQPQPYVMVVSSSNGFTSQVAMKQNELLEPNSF
Sequence of HSF1 (Q00613 whole entry): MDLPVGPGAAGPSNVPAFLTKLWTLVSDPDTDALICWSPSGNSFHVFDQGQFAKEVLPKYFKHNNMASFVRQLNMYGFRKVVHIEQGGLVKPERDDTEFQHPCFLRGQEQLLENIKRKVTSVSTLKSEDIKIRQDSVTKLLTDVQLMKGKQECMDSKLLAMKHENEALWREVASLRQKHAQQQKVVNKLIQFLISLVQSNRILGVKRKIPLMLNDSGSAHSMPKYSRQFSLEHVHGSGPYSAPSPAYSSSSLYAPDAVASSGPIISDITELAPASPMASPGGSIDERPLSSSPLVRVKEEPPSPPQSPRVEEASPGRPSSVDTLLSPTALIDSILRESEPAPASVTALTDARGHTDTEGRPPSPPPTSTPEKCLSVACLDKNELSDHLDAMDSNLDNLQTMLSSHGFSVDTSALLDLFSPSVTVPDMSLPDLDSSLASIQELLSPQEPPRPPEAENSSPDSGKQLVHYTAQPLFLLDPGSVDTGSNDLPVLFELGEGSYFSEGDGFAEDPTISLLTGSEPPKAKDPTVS
Sequence of ELF4 (Q99607 whole entry): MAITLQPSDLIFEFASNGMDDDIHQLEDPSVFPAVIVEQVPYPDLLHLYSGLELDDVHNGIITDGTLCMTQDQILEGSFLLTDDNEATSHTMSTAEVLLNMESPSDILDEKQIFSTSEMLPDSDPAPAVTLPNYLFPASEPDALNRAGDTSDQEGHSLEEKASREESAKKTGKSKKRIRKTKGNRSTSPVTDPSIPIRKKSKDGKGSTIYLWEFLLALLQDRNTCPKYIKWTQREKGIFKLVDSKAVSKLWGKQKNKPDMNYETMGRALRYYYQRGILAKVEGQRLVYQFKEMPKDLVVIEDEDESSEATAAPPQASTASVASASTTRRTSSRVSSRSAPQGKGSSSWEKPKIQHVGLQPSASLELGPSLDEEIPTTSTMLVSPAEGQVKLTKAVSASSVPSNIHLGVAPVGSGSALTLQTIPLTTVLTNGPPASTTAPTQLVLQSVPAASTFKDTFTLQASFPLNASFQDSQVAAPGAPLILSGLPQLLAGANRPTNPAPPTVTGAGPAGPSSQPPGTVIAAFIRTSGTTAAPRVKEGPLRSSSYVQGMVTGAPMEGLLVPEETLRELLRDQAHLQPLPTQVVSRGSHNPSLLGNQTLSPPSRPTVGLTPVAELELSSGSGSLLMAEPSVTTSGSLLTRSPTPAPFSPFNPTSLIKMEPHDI
Sequence of CRX (O43186 whole entry): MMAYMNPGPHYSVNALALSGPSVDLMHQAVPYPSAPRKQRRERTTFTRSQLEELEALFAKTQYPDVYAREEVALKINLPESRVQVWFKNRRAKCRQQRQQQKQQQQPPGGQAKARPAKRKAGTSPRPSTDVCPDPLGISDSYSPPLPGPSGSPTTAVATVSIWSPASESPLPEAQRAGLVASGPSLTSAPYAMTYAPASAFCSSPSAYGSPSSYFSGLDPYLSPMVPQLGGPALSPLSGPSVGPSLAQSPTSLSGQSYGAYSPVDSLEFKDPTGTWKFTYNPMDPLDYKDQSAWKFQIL
Sequence of ETV5 (P41161 whole entry): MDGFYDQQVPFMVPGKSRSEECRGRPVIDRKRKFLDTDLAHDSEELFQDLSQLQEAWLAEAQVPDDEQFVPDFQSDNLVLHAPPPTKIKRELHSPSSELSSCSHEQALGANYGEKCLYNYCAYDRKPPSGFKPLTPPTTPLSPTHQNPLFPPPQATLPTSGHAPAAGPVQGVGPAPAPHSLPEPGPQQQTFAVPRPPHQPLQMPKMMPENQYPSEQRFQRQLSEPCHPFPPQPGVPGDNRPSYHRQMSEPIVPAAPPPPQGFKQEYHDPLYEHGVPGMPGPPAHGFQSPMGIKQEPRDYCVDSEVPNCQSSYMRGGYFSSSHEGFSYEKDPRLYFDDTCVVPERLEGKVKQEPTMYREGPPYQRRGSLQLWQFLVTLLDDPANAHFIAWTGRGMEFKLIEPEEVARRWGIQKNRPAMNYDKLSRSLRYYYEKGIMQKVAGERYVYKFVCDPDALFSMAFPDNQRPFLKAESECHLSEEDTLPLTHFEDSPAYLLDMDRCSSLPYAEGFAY

For AAGATA, the binding signal with FLI1 is 1.07 fold enrichment (6-mer frequency, TF over GST control); with ELK1 it was 1.15 fold enrichment (6-mer frequency, TF over GST control); with GABPA, 1.14 fold enrichment (6-mer frequency, TF over GST control); with ERG it was 1.17 fold enrichment (6-mer frequency, TF over GST control); with ELF1, 1.14 fold enrichment (6-mer frequency, TF over GST control); with EHF, 1.18 fold enrichment (6-mer frequency, TF over GST control). The binding signal is 1.08 fold enrichment (6-mer frequency, TF over GST control) with SPI1; 1.12 fold enrichment (6-mer frequency, TF over GST control) in the assay with SPIB; 1.23 fold enrichment (6-mer frequency, TF over GST control) with ELK3; 1.08 fold enrichment (6-mer frequency, TF over GST control) with FEV; 1.14 fold enrichment (6-mer frequency, TF over GST control) with ETV5; 1.33 fold enrichment (6-mer frequency, TF over GST control) in the assay with HSF1. Besides, the binding signal in the assay with SPIC is 1.06 fold enrichment (6-mer frequency, TF over GST control); with ELF4, 1.16 fold enrichment (6-mer frequency, TF over GST control); in the assay with ELK4, 1.12 fold enrichment (6-mer frequency, TF over GST control); with ETV2 it was 1.16 fold enrichment (6-mer frequency, TF over GST control); with ELF3 it was 1.03 fold enrichment (6-mer frequency, TF over GST control); with CRX, 1.53 fold enrichment (6-mer frequency, TF over GST control). Besides, the binding signal in the assay with ETV1 is 1.2 fold enrichment (6-mer frequency, TF over GST control).
